Assay results taken from the supplement of paper PMC11732987, “Enantioselective OTUD7B fragment discovery through chemoproteomics screening and high-throughput optimisation” (Communications Chemistry, 2025).

Legend:
Test in all cases: log2 ratio of Biotin-Ahx-Ub-VS probe labelling (fragment/DMSO); higher = less target engagement (more negative = stronger competition), active = hit call of the paper (q ≤ 0.05, log2 ratio ≤ -1)
Conditions in all cases: compound concentration: 200 uM; treatment time: 3 h
ALG13 = target: T1, ALG13 (UniProt Q9NP73)
T1 sequence (whole entry): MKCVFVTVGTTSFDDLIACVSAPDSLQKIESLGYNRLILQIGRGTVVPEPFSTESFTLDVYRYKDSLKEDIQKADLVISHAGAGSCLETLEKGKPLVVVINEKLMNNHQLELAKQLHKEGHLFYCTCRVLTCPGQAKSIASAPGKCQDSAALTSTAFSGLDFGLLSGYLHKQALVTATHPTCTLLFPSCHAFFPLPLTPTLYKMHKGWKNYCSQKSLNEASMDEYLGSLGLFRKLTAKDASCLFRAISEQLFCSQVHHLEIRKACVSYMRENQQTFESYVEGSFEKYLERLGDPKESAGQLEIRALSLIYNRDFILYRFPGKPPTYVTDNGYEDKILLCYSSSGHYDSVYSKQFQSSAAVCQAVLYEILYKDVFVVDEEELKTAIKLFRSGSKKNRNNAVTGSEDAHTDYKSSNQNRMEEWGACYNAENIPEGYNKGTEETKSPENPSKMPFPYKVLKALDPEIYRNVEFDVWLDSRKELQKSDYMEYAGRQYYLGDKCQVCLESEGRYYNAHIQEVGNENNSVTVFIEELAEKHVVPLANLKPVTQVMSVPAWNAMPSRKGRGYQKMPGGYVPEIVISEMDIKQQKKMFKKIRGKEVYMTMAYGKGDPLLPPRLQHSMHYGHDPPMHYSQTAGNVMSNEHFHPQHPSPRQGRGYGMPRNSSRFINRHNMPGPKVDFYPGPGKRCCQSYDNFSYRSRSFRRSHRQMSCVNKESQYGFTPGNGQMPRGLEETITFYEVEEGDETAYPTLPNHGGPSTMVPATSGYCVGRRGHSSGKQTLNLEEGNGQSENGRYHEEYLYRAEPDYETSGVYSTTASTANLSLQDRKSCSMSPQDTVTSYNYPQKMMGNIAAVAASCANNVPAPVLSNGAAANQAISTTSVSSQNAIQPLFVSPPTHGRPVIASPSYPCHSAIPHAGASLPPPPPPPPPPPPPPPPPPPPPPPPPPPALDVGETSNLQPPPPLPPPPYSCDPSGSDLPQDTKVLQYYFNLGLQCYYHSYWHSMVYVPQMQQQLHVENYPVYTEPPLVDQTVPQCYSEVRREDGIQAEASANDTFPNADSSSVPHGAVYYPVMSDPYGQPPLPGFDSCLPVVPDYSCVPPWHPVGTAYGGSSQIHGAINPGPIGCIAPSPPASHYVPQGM
Method in brief: (§1)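 HEK293T lysate, 495 µg per sample in Tris/CHAPS/IGEPAL buffer with protease inhibitors, was treated in triplicate with fragment at 200 µM or vehicle for 3 h and then with Biotin-Ahx-Ub-VS at 0.5 µM final for 1 h. Labelled DUBs were NeutrAvidin-enriched, digested with LysC and trypsin, and run by diaPASEF LC-MS/MS. Spectronaut label-free quantities were global-median-normalised, and values are average log2 fragment/vehicle ratios by unpaired t-test on proteins with ≥2 unique peptides.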

ATXN3 = ATXN3 (UniProt P54252)
Sequence of ATXN3 (P54252 whole entry): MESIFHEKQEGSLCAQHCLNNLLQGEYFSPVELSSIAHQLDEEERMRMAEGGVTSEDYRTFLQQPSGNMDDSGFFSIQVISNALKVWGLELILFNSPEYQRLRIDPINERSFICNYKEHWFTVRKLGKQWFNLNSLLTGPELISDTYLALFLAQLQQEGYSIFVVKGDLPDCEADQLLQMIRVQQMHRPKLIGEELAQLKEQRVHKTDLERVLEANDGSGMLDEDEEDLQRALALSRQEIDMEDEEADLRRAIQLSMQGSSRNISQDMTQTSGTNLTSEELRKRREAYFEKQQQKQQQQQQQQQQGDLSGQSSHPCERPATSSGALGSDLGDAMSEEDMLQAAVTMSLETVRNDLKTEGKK
Method in brief: as §1

BAP1 = target: T2, BAP1 (UniProt Q92560)
T2 sequence (whole entry): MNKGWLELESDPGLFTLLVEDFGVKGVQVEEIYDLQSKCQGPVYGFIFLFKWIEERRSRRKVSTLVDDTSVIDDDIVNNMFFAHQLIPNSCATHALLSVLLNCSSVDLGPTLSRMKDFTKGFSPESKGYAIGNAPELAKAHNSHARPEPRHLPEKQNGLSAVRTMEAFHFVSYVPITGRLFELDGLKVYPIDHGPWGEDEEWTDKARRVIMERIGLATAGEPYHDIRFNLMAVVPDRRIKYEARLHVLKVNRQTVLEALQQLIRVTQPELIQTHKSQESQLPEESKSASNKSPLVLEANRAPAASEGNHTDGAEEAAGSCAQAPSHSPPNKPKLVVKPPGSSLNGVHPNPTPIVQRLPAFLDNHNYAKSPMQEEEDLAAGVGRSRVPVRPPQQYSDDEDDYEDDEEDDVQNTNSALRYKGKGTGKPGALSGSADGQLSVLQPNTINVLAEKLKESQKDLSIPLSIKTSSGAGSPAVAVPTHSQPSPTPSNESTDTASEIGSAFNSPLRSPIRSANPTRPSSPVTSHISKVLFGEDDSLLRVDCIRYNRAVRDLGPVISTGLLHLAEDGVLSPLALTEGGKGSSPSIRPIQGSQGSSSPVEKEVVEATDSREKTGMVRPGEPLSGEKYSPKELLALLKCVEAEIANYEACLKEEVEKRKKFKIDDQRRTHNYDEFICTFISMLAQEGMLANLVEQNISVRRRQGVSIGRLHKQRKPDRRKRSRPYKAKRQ
Method in brief: as §1

EIF3F = EIF3F (UniProt O00303)
Sequence of EIF3F (O00303 whole entry): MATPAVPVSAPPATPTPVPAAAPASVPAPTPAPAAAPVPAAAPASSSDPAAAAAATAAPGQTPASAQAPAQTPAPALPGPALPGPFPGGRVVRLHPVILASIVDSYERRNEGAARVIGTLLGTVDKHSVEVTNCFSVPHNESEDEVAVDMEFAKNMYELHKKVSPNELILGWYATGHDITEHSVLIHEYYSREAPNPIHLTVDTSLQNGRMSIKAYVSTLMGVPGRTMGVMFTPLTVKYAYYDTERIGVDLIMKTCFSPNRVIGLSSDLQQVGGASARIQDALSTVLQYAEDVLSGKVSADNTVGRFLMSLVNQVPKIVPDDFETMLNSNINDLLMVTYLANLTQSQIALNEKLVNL
Method in brief: as §1

EIF3H = EIF3H (UniProt O15372)
Sequence of EIF3H (O15372 whole entry): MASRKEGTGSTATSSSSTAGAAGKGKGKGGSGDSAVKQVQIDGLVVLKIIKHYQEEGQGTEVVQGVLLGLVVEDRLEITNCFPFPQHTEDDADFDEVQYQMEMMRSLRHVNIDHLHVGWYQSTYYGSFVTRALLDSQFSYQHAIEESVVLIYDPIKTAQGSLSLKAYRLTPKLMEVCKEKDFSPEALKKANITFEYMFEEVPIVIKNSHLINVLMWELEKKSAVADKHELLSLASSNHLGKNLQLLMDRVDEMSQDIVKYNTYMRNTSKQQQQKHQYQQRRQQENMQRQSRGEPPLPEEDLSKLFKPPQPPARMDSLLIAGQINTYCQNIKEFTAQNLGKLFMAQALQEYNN
Method in brief: as §1

FAM105A = target: T3, FAM105A (UniProt Q9NUU6)
T3 sequence (whole entry): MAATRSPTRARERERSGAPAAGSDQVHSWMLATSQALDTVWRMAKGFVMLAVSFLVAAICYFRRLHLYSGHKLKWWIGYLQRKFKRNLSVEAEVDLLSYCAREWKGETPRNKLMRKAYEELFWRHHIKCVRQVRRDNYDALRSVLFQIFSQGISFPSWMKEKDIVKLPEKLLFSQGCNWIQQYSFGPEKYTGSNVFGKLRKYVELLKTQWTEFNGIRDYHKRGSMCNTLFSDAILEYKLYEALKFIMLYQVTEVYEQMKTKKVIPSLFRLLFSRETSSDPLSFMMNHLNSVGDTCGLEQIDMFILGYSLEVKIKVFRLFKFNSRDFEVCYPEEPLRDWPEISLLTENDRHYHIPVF
Method in brief: as §1

OTUB1 = OTUB1 (UniProt Q96FW1)
Sequence of OTUB1 (Q96FW1 whole entry): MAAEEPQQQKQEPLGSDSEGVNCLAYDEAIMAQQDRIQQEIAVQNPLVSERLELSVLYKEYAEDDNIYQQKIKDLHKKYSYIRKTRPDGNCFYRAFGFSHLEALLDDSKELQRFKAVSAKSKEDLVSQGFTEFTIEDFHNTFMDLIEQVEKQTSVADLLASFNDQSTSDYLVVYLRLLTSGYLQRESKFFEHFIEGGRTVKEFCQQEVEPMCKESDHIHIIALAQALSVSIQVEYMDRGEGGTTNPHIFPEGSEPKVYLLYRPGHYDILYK
Method in brief: as §1

OTUD4 = target: T4, OTUD4 (UniProt Q01804)
T4 sequence (whole entry): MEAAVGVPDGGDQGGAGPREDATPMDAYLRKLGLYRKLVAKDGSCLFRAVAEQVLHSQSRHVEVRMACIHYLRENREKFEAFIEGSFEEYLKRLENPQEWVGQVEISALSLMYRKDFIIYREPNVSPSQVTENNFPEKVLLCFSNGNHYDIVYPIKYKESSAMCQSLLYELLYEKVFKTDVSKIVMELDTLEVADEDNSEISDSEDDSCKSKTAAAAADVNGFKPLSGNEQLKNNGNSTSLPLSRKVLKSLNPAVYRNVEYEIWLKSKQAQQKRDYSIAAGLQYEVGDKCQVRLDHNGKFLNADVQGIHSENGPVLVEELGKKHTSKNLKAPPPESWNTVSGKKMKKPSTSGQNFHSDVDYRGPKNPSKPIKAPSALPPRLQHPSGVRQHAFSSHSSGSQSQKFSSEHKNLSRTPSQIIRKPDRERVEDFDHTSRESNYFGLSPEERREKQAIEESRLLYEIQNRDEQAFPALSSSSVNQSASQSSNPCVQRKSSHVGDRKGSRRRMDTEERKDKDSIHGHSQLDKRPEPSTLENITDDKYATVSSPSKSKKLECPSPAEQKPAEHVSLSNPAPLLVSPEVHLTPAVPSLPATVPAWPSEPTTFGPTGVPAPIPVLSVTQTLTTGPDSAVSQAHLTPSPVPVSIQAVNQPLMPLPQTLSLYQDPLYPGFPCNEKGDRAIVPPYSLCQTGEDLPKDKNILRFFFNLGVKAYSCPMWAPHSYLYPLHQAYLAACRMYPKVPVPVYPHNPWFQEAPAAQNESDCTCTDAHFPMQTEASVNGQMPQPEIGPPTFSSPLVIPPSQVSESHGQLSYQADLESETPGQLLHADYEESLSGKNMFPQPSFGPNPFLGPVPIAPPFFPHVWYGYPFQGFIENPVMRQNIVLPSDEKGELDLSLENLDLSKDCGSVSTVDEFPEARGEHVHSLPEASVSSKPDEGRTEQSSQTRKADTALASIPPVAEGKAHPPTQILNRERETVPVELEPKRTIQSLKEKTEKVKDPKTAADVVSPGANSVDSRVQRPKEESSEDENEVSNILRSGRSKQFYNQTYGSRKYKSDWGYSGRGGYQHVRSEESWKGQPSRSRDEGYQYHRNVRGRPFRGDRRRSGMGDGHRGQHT
Method in brief: as §1

OTUD5 = target: T5, OTUD5 (UniProt Q96G74)
T5 sequence (whole entry): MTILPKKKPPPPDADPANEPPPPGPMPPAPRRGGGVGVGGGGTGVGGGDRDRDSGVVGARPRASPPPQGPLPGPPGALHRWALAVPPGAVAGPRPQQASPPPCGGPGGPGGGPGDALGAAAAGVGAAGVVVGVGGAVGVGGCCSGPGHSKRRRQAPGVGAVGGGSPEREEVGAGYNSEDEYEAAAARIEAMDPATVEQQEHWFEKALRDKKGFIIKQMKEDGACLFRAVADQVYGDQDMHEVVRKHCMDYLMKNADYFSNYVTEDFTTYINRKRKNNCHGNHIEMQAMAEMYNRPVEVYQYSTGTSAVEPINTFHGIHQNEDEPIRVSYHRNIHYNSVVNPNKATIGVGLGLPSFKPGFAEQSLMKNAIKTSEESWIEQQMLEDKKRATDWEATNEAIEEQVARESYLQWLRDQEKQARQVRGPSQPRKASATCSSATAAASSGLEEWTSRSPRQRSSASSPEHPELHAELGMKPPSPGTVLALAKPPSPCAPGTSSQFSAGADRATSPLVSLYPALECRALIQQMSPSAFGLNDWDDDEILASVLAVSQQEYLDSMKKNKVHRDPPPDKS
Method in brief: as §1

Measured: log2 ratio of Biotin-Ahx-Ub-VS probe labelling

O=C(CCl)NC1CCCCNC1=O (centres undefined)
inactive: ALG13 -0.0613 | ATXN3 -0.417 | BAP1 -0.683 | EIF3F -0.598 | EIF3H 0.103 | FAM105A 0.229 | OTUB1 -0.231 | OTUD4 -0.342 | OTUD5 -0.397
